Source: PubChem BioAssay
Rin1-Abl PPI inh – inhibitors of human Rin1-Abl protein interaction; P00519+Q13671; TR-FRET Rin1/Abl binding, biochemical; inhibition, % at 7.35 µM; 360,000 tested, 0.4% active; in the data active means inhibition above about 5%, passing the limit was not always enough
Target sequence (P00519 whole entry, looked up): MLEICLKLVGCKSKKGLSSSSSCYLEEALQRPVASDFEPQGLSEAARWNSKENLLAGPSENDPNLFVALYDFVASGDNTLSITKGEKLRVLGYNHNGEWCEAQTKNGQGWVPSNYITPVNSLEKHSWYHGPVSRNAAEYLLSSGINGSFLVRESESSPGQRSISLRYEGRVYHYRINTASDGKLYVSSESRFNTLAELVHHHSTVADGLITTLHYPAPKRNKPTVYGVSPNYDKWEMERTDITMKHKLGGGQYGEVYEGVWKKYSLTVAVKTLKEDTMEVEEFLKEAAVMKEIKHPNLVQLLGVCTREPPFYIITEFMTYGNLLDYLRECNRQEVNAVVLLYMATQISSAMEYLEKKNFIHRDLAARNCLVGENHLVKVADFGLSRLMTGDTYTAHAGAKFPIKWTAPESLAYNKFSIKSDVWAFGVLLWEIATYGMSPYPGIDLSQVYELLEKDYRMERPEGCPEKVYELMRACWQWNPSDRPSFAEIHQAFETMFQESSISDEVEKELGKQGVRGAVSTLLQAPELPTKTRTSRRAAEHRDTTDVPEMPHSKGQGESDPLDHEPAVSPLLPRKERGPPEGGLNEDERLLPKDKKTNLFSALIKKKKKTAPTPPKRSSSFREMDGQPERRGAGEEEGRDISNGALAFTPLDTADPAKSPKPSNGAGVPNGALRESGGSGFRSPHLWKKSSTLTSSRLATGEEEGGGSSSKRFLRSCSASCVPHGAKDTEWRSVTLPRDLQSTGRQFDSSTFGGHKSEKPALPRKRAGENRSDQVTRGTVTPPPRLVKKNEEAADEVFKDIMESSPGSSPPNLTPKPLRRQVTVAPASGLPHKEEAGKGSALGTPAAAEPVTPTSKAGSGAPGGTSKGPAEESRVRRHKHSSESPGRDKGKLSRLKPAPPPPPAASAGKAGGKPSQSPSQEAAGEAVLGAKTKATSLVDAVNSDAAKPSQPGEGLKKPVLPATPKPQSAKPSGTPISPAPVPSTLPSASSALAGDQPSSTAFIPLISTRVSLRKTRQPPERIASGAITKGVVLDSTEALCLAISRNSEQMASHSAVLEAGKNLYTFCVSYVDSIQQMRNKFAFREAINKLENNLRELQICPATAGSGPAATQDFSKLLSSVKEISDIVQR
Target sequence (Q13671 whole entry, looked up): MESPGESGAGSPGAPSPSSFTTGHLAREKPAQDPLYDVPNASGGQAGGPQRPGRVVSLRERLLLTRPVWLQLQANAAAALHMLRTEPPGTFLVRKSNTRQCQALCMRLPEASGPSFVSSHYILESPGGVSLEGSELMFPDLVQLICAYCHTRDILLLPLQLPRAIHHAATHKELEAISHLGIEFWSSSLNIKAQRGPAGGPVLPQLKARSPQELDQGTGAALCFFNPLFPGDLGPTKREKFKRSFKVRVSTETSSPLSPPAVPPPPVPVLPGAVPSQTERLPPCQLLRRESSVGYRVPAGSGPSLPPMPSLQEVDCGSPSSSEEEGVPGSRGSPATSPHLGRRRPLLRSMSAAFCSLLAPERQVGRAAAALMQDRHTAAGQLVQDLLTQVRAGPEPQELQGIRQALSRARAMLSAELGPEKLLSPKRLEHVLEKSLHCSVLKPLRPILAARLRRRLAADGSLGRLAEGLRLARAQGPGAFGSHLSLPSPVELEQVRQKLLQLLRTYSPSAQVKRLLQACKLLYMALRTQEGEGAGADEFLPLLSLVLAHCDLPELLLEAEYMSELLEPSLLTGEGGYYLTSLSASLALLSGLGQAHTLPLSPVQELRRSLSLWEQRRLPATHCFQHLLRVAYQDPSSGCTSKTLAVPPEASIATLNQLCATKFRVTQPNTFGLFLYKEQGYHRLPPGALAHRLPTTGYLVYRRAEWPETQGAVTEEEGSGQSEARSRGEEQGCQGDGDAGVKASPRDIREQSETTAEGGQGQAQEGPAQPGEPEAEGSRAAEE
LEDGF integ inh – blocks HIV-1 LEDGF/p75-dependent DNA integration. TR-FRET IN-LEDGF/p75 DNA integration, Eu/Cy5. inhibition, % at 3.7 µM. 370,000 tested, 0.64% active. AID 743269;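 active means inhibition above the screen-wide mean plus 3 SD, cut at about 13% in these data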;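 further: signal is the Cy5 over europium emission ratio at 671 and 618 nm; 0% = plate median of compound wells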
MBD2 inh – MBD2-methylated oligo binding inhibition; 370,000 tested, 0.31% active; Q9UBB5; AID 686964; TR-FRET, MBD2 binding to methylated oligonucleotide; inhibition, % at 4.4 µM; in the data active means inhibition above about 13%
UHRF1 binding – human UHRF1 methylated DNA binding inhibitors | Q96T88 | UHRF1 binding to methylated oligo, TR-FRET | inhibition, % at 4.4 µM | 370,000 tested, 0.75% active; in the data active means inhibition above about 21%;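 further: UHRF1 SRA domain binding a hemimethylated CpG hairpin DNA probe; 0% = median of test compound wells and 100% = reference inhibitor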
TCR-CD3 inh – blocks the human TCR-CD3 interaction | inhibition, % at 9.4 µM | 360,000 tested, 0.37% active | TAMRA-labeled TCR probe fluorescence, biochemical; in the data active means inhibition above about 19%;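 further: recombinant mutant TCR 2C K166C tagged with TAMRA read by polarization; 0% = receptor in buffer alone and 100% = receptor with positive control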
Rin1 Abl conf – Rin1-Abl interaction inhibition confirmation. 1,300 tested, 49% active. shares compounds with Rin1-Abl PPI inh. TR-FRET Rin1-Abl binding, purified proteins. AID 602124. inhibition, % at 7.35 µM
GFP quench – counter-screen for Rin1-Abl inhibitors: GFP fluorescence quenchers; inhibition, % at 6.75 µM; AID 602125; 1,300 tested, 8.5% active; shares compounds with Rin1-Abl PPI inh; inhibitors/quenchers counterscreen;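 further: ABL1-eGFP fusion protein alone without its partner RIN1-SBP; 0% = protein with vehicle and 100% = wells lacking protein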
GFP quench dose – GFP fluorescence interference dose response. shares compounds with Rin1-Abl PPI inh. GFP fluorescence interference/quenching counterscreen. IC50, µM. 230 tested, under 10 active; call rule not given here;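 further: ABL1-eGFP fusion protein alone without its RIN1 binding partner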
The depositor's hits bear a star; nt = not tested or not shown. Rows were chosen to be rich in hits. Some 2% of all compounds tested hit in one or more screens of this group. Unless noted, no stated cut-off is given here; in the data, active means inhibition above about 6.5%; inactive means the rest.

SMILES | Rin1-Abl PPI inh | LEDGF integ inh | MBD2 inh | UHRF1 binding | TCR-CD3 inh | Rin1 Abl conf | GFP quench | others
O=C(Nc1ccccc1)c1cc(C2CCCCN2C(=O)c2ccc3c(c2)CCO3)on1 (stereo not drawn) | 1.7 | 5.9 | -0.4 | -0.4 | 2.9 | nt | nt
CC(=O)Nc1cccc(-c2ccnc3c2CC(C(=O)NCc2ccc(N4CCN(C)CC4)cc2)O3)c1 (stereo not drawn) | 30.8* | 4.8 | -1.4 | 4.3 | -3.4 | 27.9* | -0.8 | GFP quench dose=>67.5
O=C(NCc1ccc(F)cc1)C1CCC(CNS(=O)(=O)c2ccccc2)CC1 (stereo not drawn) | -0.8 | -3.0 | 3.1 | 2.2 | -2.4 | nt | nt
COc1ccccc1NC(=O)/C=C\c1ccco1 | -1.2 | -0.1 | 3.3 | 0.5 | 2.6 | nt | nt
Cc1ccc(NC(=O)CSc2nnc3n2CCCCC3)cc1 | 6.0* | 3.4 | -7.2 | -0.6 | 14.4 | 0.3 | -1.7
CCCn1c(N)c(C(=O)COC(=O)CNC(=O)c2ccc(C)c(C)c2)c(=O)n(C)c1=O | 9.4* | -3.9 | 2.9 | 12.3 | -9.0 | 0.5 | -4.3
Cc1ccc(N(C(=O)c2snc(C(N)=O)c2N)C(C(=O)NCC2CCCO2)c2ccc3ncccc3c2)cc1 (stereo not drawn) | 2.9 | -1.7 | 7.0 | -2.2 | -3.3 | nt | nt
NNC(=O)c1cc2ccccc2cc1O | -0.7 | 2.5 | 4.7 | 1.4 | 4.6 | nt | nt
Cc1ccc(-c2nnc(SCc3nc(N)nc(Nc4ccccc4C)n3)n2N)cc1 | 18.1* | -1.0 | -2.1 | -3.7 | 3.4 | 0.4 | -0.8
CC(C)(C)c1ccc(CC(=O)N2CCC2(C)C(=O)NS(=O)(=O)c2cccc(OC(F)F)c2)cc1 (stereo not drawn) | 0.3 | -0.2 | -2.5 | -1.2 | 2.2 | nt | nt
NC(=O)COC(=O)CCCSc1nc2ccccc2s1 | 11.4* | 7.2 | 0.1 | -1.0 | 3.8 | 11.3* | 0.7
Cc1ccc(OCC(=O)Nc2cccc(S(=O)(=O)N3CCCCC3)c2)c([N+](=O)[O-])n1 | 1.0 | 4.9 | -0.1 | -0.1 | 16.6 | nt | nt
CC[C@@H](CCCc1ccc(OC)cc1)CCC(=O)N(c1ccccc1)c1ccccc1 | nt | -2.2 | -0.1 | -0.5 | nt | nt | nt
CN(CC(=O)Nc1cccc(C(F)(F)F)c1)C1=NS(=O)(=O)c2ccccc21 | 9.9* | 5.8 | 1.2 | -0.5 | 1.6 | 4.1 | -1.6
CCN(CC(=O)Nc1cc(Cl)cc(Cl)c1)CC(=O)NC1CCS(=O)(=O)C1 (stereo not drawn) | 2.1 | -7.1 | 0.8 | 2.2 | -0.4 | nt | nt
CC1(c2ccccc2)NC(=O)N(CC(=O)Nc2ccc3c(c2)CCC3)C1=O (stereo not drawn) | 8.2* | 1.1 | -4.2 | -0.1 | 7.9 | -2.0 | 0.7
CC[C@]12c3[nH]c4ccc(OC)cc4c3CCN1C(=O)C(CC(=O)NCc1cccc(C(F)(F)F)c1)C[C@@H]2C(=O)N1CCN(C(=O)c2ccco2)CC1 (stereo partly drawn) | 18.1* | 5.2 | 1.3 | -0.1 | -1.1 | 21.2* | -1.9 | GFP quench dose=>67.6
CCCCN(C(=O)c1cccc(S(=O)(=O)N2CCN(C)CC2)c1)c1c(N)n(CCC)c(=O)[nH]c1=O | -0.7 | -2.2 | -0.5 | 1.3 | 4.3 | nt | nt
O=C(O)c1cccc(Cn2c(Cl)c(/C=N/NC(=O)c3ccccc3O)sc2=O)c1 | 5.2* | -2.8 | 0.5 | -1.8 | 13.7 | -4.4 | 2.9
CC[C@]12c3[nH]c4ccc(OC)cc4c3CCN1C(=O)C(CC(=O)NCCC1=CCCCC1)C[C@@H]2C(=O)N1CCN(C(=O)C2CC2)CC1 (stereo partly drawn) | -0.6 | 4.4 | 3.4 | 3.0 | -10.2 | nt | nt
Cc1cc(-c2ccccc2)nc(N/N=C/c2ccc(O)cc2O)n1 | 11.1* | -4.5 | -0.9 | 0.0 | -1.8 | 11.3* | -1.9
CC(=O)NS(=O)(=O)c1ccc(NS(=O)(=O)c2ccc(F)cc2)cc1 | 5.8* | -2.0 | 3.5 | -1.2 | -5.9 | -2.8 | 1.6
COC(=O)[C@]12C[C@H](CC(=O)NCc3cccc4ccccc34)C(=O)N(Cc3ccccc3)C1=C[C@H](C(C)C)O[C@@H]2C1CC1 | nt | -0.8 | 3.3 | 0.3 | -6.2 | nt | nt
CCCCS(=O)(=O)N1CCC(C(=O)Oc2ccccc2OC)CC1 | 0.2 | 2.0 | 4.2 | 2.2 | 3.5 | nt | nt
COc1cccc(C2=NCCc3cc4c(cc32)OCO4)c1OC | 0.6 | 7.7 | -1.8 | 0.7 | 4.4 | nt | nt
CCOC(=O)[C@]12CCCCC/C=C\1N(Cc1ccc(OC)cc1)C(=O)[C@H]2CC(=O)NCC1CCCCC1 | nt | -3.3 | 0.4 | 3.8 | nt | nt | nt
CC(Sc1nccn1C)C(=O)Nc1ccc(C(N)=O)cc1 (stereo not drawn) | 10.1* | 2.0 | -0.3 | 4.0 | 1.0 | -2.1 | -0.2
